# Source: the supplement of paper PMC11001985
# Compound: C#CCNC(=O)CCSSCCC(=O)NCCc1ccc(C=O)c(C=O)c1
# Test: lysine labeling ratio R10:1 (500 µM / 50 µM probe), SILAC-ABPP in living cells; higher = lower intrinsic lysine reactivity toward the probe, active = 2 or less
# Conditions: HeLa; probe concentrations 500 vs 50 µM
# Protocol: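 Living HeLa cells (SILAC light/heavy) in PBS at room temperature were labeled with 50 µM versus 500 µM of the lysine-reactive, reductant-cleavable probe OPA-S-S-alkyne (SILAC labeling time not stated). Probe-modified peptides were CuAAC-biotinylated, captured on neutravidin and eluted with DTT/IAA, then quantified by LC-MS/MS. R = median peptide ratio per lysine (500/50 µM), combined over 3 forward and 3 reverse SILAC replicates. Ratios are capped at 20; R < 2 = hyper-reactive.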
# UniProt P02786, sequence (P02786 whole entry, looked up): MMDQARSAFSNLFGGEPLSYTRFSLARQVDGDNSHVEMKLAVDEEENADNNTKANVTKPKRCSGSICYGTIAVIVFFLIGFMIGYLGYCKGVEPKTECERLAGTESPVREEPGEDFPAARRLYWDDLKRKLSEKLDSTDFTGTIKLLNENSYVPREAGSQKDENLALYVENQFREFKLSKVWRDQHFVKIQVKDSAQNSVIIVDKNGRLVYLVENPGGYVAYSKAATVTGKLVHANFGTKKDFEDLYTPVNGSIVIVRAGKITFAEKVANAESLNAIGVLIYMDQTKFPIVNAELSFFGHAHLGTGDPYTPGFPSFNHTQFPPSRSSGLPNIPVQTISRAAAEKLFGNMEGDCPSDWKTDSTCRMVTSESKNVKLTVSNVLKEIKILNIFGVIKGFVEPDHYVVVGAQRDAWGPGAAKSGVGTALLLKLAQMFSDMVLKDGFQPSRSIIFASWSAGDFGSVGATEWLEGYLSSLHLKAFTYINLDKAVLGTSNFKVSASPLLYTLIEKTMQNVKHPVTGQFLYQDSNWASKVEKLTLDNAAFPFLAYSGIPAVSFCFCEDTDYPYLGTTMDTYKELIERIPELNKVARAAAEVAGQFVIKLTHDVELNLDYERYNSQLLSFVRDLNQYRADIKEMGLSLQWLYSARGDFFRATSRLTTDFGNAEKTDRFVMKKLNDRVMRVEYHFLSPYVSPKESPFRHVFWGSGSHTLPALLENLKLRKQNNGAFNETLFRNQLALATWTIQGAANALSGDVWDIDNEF
# UniProt Q15181, sequence (Q15181 whole entry): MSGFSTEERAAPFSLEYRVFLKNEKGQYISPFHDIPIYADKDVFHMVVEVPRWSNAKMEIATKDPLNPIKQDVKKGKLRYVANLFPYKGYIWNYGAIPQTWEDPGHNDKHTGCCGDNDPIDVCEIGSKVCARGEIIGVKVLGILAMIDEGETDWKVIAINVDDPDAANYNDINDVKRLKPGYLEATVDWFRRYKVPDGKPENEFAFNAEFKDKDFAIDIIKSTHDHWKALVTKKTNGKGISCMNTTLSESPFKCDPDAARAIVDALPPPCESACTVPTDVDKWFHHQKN
# UniProt Q9BS26, sequence (Q9BS26 whole entry): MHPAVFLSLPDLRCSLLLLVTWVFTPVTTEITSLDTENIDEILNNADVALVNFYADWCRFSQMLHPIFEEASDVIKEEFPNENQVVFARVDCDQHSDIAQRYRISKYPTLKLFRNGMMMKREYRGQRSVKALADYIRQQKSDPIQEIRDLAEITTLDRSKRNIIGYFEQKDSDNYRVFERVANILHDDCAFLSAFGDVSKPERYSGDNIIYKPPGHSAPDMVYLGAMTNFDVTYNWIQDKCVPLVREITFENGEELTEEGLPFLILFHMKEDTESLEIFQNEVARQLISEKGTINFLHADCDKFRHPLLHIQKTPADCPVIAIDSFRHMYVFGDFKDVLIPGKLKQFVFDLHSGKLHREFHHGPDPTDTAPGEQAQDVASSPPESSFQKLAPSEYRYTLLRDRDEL
# UniProt P38646, sequence (P38646 whole entry): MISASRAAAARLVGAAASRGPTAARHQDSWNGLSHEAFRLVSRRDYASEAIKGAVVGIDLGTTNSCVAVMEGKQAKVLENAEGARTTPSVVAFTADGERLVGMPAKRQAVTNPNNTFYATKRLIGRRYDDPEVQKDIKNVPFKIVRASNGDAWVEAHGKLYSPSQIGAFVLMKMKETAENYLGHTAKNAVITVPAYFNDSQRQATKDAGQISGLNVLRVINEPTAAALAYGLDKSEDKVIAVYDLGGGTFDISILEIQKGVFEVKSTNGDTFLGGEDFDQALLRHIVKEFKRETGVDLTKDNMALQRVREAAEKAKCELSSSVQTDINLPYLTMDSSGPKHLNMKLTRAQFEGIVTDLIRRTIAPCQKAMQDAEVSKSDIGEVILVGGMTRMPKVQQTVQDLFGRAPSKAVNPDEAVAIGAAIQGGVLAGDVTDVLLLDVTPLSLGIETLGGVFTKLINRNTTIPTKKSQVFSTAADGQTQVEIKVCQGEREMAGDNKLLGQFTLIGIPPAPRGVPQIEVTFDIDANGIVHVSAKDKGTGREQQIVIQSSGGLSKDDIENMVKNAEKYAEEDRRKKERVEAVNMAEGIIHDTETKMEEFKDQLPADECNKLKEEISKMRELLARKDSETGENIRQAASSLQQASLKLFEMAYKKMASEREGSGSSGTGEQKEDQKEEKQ
# UniProt P11940, sequence (P11940 whole entry): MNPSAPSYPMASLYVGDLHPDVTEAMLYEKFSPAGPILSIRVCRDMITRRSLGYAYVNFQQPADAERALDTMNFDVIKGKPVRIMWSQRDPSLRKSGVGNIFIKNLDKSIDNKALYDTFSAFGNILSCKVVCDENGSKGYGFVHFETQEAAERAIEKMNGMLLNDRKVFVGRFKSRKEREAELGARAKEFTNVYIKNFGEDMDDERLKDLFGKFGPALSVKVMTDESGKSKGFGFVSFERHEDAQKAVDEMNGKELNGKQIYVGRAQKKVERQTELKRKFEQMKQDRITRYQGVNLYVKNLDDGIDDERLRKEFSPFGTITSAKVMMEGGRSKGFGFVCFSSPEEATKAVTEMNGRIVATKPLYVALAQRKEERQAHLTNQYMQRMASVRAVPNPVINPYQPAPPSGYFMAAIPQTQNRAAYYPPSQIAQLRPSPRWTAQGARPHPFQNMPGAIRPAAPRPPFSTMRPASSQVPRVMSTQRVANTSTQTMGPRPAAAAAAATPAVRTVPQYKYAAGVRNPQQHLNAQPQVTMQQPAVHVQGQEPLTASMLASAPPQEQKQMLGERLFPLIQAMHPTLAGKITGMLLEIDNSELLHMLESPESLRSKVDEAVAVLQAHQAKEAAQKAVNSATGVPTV
# UniProt Q9UII2, sequence (Q9UII2 whole entry): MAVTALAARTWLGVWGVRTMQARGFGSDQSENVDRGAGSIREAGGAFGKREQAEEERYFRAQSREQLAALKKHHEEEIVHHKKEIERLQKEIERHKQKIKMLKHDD
# UniProt P10809, sequence (P10809 whole entry): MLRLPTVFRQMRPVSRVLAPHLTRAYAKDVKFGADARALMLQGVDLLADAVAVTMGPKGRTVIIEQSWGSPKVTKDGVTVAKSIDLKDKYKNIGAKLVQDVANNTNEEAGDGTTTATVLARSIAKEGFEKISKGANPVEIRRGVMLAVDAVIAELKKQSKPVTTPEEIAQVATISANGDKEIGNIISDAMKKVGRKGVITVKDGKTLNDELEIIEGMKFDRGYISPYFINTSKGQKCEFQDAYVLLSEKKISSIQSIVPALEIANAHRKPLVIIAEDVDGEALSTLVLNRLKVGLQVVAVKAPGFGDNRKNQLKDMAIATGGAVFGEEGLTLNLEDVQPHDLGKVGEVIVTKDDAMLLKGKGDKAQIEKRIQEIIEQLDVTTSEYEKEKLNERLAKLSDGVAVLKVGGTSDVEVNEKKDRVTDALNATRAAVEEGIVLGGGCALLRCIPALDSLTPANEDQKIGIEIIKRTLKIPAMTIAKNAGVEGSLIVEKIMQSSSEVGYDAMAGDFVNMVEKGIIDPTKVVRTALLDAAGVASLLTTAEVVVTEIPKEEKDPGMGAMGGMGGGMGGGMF
# UniProt P61019, sequence (P61019 whole entry, looked up): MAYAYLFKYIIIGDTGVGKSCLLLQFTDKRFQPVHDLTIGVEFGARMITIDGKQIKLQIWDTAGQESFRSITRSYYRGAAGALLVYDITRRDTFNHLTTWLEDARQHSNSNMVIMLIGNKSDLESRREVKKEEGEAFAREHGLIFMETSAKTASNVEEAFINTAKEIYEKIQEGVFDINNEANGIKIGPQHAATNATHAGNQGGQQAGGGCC
# UniProt Q15125, sequence (Q15125 whole entry): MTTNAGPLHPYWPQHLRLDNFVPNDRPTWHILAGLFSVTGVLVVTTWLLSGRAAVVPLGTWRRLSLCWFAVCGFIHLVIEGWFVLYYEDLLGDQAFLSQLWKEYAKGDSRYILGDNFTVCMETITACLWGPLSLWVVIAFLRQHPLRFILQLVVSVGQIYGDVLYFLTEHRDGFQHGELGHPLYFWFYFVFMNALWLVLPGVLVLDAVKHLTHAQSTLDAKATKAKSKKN
# UniProt Q8N441, sequence (Q8N441 whole entry): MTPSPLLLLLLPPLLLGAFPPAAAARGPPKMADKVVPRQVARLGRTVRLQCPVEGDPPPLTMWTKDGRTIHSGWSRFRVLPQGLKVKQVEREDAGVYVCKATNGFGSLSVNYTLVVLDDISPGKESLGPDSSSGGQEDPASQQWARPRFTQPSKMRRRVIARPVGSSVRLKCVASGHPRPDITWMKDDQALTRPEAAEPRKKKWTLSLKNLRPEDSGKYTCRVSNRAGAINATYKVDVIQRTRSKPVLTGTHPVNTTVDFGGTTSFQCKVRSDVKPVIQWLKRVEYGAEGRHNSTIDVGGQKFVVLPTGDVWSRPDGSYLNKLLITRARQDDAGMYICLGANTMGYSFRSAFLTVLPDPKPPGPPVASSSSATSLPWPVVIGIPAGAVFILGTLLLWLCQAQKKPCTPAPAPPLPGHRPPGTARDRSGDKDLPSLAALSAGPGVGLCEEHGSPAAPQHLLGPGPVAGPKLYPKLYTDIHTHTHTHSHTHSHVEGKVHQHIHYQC
# UniProt P26038, sequence (P26038 whole entry): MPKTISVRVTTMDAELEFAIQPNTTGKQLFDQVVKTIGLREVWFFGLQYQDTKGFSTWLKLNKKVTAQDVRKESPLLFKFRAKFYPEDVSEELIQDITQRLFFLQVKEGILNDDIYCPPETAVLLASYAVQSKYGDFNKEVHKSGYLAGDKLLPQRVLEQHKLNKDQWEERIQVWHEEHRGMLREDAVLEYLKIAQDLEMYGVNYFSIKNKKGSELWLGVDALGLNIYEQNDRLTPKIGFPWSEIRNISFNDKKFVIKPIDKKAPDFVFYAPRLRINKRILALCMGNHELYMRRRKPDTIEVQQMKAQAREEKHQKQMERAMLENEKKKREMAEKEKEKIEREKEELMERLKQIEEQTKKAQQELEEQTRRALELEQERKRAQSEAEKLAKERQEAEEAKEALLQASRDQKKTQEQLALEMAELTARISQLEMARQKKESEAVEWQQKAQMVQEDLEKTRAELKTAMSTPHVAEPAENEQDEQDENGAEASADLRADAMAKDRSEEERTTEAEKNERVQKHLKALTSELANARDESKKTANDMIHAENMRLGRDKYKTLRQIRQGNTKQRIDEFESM
row,Target,lysine labeling ratio R10:1
1,ITGAV (lysine site: K149) (UniProt P06756),4.46 (inactive)
2,UniProt P20591 (lysine site: K505),2.52 (inactive)
3,RPL12 (lysine site: K54) (UniProt P30050),0.658 (active)
4,SPTBN1 (lysine site: K1884) (UniProt Q01082),4.5 (inactive)
5,UniProt Q9Y5I4 (lysine site: K686),5.99 (inactive)
6,PLPP3 (lysine site: K187) (UniProt O14495),2.06 (inactive)
7,EBP (lysine site: K106) (UniProt Q15125),4.19 (inactive)
8,KTN1 (lysine site: K1240) (UniProt Q86UP2),5.6 (inactive)
9,UniProt Q9BS26 (lysine site: K130),2.57 (inactive)
10,ECH1 (lysine site: K231) (UniProt Q13011),1.7 (active)
11,RAB2A (lysine site: K130) (UniProt P61019),1.45 (active)
12,ITGB1 (lysine site: K551) (UniProt P05556),5.51 (inactive)
13,RAB13 (lysine site: K58) (UniProt P51153),13.2 (inactive)
14,ICAM1 (lysine site: K469) (UniProt P05362),4.19 (inactive)
15,SUB1 (lysine site: K68) (UniProt P53999),8.07 (inactive)
16,RPL4 (lysine site: K294) (UniProt P36578),3.4 (inactive)
17,CSE1L (lysine site: K17) (UniProt P55060),1.76 (active)
18,IGF2R (lysine site: K1579) (UniProt P11717),0.605 (active)
19,UniProt Q99623 (lysine site: K262),3.03 (inactive)
20,TLN1 (lysine site: K2361) (UniProt Q9Y490),5.09 (inactive)

row,Target,lysine labeling ratio R10:1
1,UniProt Q9UII2 (lysine site: K90),6.67 (inactive)
2,IGF1R (lysine site: K713) (UniProt P08069),2.62 (inactive)
3,FLNB (lysine site: K1221) (UniProt O75369),3.74 (inactive)
4,TFRC (lysine site: K95) (UniProt P02786),4.27 (inactive)
5,UniProt P62244 (lysine site: K88),1.79 (active)
6,ITGA5 (lysine site: K943) (UniProt P08648),2.54 (inactive)
7,TFRC (lysine site: K180) (UniProt P02786),2.39 (inactive)
8,FLNA (lysine site: K1491) (UniProt P21333),2.1 (inactive)
9,ATAD3B (lysine site: K135) (UniProt Q5T9A4),2.68 (inactive)
10,MSN (lysine site: K79) (UniProt P26038),2.55 (inactive)
11,SLC25A5 (lysine site: K23) (UniProt P05141),3.58 (inactive)
12,GPC1 (lysine site: K347) (UniProt P35052),4.46 (inactive)
13,PABPC1 (lysine site: K157) (UniProt P11940),1.38 (active)
14,HSPD1 (lysine site: K523) (UniProt P10809),5.04 (inactive)
15,HSPA9 (lysine site: K625) (UniProt P38646),3.75 (inactive)
16,RPL10A (lysine site: K212) (UniProt P62906),1.53 (active)
17,EWSR1 (lysine site: K644) (UniProt Q01844),1.76 (active)
18,KRT18 (lysine site: K118) (UniProt P05783),6.22 (inactive)
19,PPA1 (lysine site: K176) (UniProt Q15181),1.88 (active)
20,UniProt Q8N441 (lysine site: K154),1.13 (active)
